SMILES strings stand for the structures.

Assay [1] deals with Dual specificity protein kinase CLK3 (Homo sapiens) (UniProt P49761). The following applies: at 1 µM.
Assay [2] deals with Dual specificity tyrosine-phosphorylation-regulated kinase 1A (Homo sapiens) (UniProt Q13627). The following applies: at 0.1 µM.
For assay [3] the target is unchanged. The following applies: at 1 µM.
Assay [4] has as its target Dual specificity tyrosine-phosphorylation-regulated kinase 1B (Homo sapiens) (UniProt Q9Y463). The following applies: at 0.1 µM.
The target is the same in assay [5]. The following applies: at 1 µM.
Assay [6] deals with T1, Dual specificity tyrosine-phosphorylation-regulated kinase 2 (Homo sapiens) (UniProt Q92630).
T1 sequence (whole entry): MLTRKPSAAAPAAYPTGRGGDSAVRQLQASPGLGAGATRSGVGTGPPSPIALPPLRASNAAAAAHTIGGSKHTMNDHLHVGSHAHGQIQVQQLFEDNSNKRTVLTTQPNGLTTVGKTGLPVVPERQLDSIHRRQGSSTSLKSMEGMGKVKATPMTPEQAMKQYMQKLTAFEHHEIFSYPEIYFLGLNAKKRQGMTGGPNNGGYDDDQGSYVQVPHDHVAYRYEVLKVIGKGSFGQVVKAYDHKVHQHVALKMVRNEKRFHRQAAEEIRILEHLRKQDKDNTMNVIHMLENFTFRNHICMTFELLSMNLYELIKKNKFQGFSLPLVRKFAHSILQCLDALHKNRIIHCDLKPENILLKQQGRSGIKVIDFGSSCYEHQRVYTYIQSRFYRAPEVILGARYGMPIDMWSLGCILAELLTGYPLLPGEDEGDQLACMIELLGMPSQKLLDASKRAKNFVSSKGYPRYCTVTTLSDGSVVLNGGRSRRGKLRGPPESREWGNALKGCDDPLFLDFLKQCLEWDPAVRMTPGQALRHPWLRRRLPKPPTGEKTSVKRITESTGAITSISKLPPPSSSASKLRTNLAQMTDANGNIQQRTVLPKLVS
The following applies: at 0.1 µM.

The target of assay [7] is T1, Dual specificity tyrosine-phosphorylation-regulated kinase 2 (Homo sapiens). The following applies: at 1 µM.
The target in assay [8] is Glycogen synthase kinase-3 alpha (Homo sapiens) (UniProt P49840). The following applies: at 0.1 µM.
Assay [9] has the same target. The following applies: at 1 µM.
In assay [10] the target is Glycogen synthase kinase-3 beta (Homo sapiens) (UniProt P49841). The following applies: at 0.1 µM.
The target is the same in assay [11]. The following applies: at 1 µM.
Assay [12] has as its target Homeodomain-interacting protein kinase 1 (Homo sapiens) (UniProt Q86Z02). The following applies: at 0.1 µM.
Assay [13] has the same target. The following applies: at 1 µM.
Assay [14] has as its target T2, Homeodomain-interacting protein kinase 4 (Homo sapiens) (UniProt Q8NE63).
T2 sequence (whole entry): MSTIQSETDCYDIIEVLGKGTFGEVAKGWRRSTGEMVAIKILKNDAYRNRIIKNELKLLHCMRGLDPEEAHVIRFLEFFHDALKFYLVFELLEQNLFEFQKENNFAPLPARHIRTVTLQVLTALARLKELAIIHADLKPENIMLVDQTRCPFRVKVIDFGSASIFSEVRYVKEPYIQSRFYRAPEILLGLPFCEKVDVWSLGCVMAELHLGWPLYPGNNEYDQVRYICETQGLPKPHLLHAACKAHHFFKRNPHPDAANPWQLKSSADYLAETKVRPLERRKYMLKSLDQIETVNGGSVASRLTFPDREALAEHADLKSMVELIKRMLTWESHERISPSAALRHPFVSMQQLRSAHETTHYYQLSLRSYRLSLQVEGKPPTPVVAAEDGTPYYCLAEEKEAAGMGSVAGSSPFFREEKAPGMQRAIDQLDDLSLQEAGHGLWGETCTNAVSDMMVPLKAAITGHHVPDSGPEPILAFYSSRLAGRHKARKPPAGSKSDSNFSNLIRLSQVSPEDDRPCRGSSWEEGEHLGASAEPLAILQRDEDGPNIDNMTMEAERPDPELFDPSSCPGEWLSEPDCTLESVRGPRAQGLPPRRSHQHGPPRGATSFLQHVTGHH
The following applies: at 0.1 µM.

Assay [15] addresses T2, Homeodomain-interacting protein kinase 4 (Homo sapiens). The following applies: at 1 µM.
Assay [16] has as its target Mitogen-activated protein kinase 9 (Homo sapiens) (UniProt P45984). The following applies: at 0.1 µM.
The target is the same in assay [17]. The following applies: at 1 µM.
The target of assay [18] is Mitogen-activated protein kinase 1 (Homo sapiens) (UniProt P28482). The following applies: at 0.1 µM.
Assay [19] shares this target. The following applies: at 1 µM.
Assay [20] addresses Mitogen-activated protein kinase 3 (Homo sapiens) (UniProt P27361). The following applies: at 0.1 µM.

Mitogen-activated protein kinase 1 (Homo sapiens), sequence (P28482 whole entry): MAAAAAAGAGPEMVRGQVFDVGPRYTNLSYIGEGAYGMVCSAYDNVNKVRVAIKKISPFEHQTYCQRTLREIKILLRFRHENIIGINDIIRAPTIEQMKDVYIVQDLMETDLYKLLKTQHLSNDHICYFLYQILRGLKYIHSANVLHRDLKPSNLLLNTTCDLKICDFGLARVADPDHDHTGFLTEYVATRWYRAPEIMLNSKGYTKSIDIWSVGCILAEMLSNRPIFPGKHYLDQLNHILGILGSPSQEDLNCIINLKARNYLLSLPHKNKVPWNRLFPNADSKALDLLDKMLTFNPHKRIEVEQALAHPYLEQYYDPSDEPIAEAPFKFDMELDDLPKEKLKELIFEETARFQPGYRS
Mitogen-activated protein kinase 3 (Homo sapiens), sequence (P27361 whole entry): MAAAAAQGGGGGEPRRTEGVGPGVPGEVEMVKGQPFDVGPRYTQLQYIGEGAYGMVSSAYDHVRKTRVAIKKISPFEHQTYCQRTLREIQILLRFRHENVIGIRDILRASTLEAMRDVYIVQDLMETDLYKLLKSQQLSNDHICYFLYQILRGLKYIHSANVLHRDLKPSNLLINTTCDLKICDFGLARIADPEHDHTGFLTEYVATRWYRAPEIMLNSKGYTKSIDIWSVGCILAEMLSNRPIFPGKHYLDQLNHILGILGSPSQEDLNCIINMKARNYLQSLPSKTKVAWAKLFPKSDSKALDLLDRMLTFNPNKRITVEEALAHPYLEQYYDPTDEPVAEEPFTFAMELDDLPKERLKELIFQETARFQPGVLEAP
Glycogen synthase kinase-3 beta (Homo sapiens), sequence (P49841 whole entry, looked up): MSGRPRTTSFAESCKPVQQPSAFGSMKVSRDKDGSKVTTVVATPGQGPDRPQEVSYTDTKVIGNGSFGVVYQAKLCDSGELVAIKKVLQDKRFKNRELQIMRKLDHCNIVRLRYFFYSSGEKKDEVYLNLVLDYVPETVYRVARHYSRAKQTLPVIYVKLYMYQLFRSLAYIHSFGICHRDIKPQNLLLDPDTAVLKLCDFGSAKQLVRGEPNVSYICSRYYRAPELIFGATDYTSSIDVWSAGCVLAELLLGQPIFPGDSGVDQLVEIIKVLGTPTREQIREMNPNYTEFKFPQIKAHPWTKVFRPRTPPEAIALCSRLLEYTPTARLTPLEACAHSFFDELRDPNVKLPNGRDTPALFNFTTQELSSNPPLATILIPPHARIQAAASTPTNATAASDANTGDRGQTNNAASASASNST
Glycogen synthase kinase-3 alpha (Homo sapiens), sequence (P49840 2-483 limits assumed): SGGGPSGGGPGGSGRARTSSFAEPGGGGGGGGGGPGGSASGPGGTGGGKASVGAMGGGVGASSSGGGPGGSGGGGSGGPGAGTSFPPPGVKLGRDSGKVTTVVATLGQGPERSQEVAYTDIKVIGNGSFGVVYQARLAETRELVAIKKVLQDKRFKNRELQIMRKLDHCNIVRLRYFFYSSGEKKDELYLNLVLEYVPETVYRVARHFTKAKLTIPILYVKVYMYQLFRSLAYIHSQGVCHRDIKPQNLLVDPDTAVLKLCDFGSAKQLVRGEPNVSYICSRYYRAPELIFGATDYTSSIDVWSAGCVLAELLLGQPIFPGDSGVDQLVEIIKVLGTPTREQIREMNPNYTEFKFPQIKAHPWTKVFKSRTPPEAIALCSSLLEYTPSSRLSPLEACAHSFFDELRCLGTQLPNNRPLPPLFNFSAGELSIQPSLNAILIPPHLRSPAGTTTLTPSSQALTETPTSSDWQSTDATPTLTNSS
Dual specificity tyrosine-phosphorylation-regulated kinase 1B (Homo sapiens), sequence (Q9Y463 whole entry, looked up): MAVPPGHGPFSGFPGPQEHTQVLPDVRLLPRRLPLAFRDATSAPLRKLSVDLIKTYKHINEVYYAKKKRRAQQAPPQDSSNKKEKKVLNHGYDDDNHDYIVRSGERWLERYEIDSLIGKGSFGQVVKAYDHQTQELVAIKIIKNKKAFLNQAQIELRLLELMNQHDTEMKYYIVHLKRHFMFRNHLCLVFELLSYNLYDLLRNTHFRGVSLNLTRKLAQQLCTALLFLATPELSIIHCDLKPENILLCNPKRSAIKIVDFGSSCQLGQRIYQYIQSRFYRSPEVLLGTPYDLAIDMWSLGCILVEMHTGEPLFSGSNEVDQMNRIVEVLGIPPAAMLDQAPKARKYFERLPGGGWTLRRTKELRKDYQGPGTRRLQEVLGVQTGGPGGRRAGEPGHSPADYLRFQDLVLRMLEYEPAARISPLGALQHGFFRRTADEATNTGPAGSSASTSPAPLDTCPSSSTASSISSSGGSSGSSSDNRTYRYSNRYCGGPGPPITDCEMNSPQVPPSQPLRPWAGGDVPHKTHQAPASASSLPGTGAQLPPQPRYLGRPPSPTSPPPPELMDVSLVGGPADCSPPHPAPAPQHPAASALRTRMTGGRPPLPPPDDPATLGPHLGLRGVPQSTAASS
Dual specificity protein kinase CLK3 (Homo sapiens), sequence (P49761 whole entry, looked up): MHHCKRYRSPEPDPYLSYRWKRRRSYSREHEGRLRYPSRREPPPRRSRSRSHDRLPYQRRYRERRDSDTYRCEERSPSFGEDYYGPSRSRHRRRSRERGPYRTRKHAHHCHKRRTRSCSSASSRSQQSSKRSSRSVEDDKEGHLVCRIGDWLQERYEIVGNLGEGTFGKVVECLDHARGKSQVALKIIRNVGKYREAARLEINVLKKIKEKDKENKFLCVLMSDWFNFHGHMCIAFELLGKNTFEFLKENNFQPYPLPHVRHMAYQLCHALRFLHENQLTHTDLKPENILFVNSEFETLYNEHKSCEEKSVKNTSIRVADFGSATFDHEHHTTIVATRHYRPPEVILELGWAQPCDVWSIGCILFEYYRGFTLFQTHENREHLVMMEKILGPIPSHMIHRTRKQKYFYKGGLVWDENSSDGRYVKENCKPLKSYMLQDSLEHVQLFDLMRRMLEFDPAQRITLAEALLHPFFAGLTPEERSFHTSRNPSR
Homeodomain-interacting protein kinase 1 (Homo sapiens), sequence (Q86Z02 whole entry, looked up): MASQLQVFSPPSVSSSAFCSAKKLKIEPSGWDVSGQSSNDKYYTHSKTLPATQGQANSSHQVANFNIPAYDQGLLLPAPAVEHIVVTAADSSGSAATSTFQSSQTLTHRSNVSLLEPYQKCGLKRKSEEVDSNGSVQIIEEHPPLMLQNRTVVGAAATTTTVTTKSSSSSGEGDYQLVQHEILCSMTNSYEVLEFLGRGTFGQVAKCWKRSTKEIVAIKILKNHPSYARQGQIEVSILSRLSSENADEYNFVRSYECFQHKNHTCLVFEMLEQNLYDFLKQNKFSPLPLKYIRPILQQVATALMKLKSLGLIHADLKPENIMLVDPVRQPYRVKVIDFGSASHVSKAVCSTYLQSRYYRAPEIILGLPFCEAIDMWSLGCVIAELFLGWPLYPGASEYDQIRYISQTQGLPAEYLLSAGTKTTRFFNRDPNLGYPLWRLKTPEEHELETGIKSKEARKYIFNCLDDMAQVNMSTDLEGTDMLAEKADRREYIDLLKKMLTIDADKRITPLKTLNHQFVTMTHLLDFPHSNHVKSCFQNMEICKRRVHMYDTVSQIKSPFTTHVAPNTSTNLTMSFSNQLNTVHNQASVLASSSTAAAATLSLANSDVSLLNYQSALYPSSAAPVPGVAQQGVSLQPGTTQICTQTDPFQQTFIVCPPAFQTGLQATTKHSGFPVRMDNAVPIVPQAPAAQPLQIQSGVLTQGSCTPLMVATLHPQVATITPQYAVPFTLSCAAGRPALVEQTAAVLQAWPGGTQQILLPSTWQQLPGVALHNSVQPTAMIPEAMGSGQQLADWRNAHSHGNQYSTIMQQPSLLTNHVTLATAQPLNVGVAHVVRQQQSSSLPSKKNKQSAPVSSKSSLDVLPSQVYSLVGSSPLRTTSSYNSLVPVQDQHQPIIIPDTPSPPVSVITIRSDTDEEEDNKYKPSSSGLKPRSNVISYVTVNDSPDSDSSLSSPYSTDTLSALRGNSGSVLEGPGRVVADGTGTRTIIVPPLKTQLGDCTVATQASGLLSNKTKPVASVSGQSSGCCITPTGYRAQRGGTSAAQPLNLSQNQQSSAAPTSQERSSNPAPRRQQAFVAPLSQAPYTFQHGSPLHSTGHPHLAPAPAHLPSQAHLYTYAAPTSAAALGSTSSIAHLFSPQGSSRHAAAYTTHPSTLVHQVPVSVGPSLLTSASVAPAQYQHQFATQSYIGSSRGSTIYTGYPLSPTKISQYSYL
Mitogen-activated protein kinase 9 (Homo sapiens), sequence (P45984 whole entry, looked up): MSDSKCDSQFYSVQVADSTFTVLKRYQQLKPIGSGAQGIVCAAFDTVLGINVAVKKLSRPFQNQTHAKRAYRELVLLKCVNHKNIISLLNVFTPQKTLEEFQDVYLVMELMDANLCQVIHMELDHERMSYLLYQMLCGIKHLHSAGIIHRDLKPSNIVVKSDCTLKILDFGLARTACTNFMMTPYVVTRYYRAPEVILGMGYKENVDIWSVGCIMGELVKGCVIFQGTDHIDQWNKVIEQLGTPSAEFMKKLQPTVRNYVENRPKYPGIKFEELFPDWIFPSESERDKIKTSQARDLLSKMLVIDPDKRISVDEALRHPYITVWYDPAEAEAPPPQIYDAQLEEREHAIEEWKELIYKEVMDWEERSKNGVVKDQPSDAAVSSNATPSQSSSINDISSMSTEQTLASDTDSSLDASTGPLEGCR

For `CCCN(CCS(C)(=O)=O)Cc1ccc(-c2ccc3ncnc(Nc4ccc(OCc5cccc(F)c5)c(Cl)c4)c3c2)o1`, the inhibition in assay [1] was found to be 3.58%; in assay [2] it was 4.83%; in [3], 10.8%; in assay [4], 4.87%; in assay [5], 10.4%; in assay [6], 1.93%. In addition, the inhibition is 2.03% in assay [7]; 7.55% in assay [8]; 9.2% in assay [9]; 6.85% in assay [10]; 10.2% in assay [11]; 6.46% in [12]. Further, the inhibition in assay [13] worked out at 11.6%; in [14], 3.01%; in assay [15], 9.25%; in assay [16], 2.74%; in assay [17], 4.94%; in [18] it was 1.68%. Further, the inhibition in [19] was determined as 3.24%; in [20], 1.75%.

Turning to `CCCN1CCC(c2ccc(Nc3nc(Nc4cc(F)ccc4C(N)=O)c4cc[nH]c4n3)c(OC)c2)CC1`, the inhibition in [1] was determined as 22%; in assay [2], 63.1%; in assay [3] it was 81.9%; in assay [4], 65.2%; in [5], 81.9%; in [6], 10.3%. For the same compound, the inhibition in assay [7] amounted to 49%; in [8] it was 6.12%; in assay [9], 8.5%; in assay [10], 4.67%; in assay [11] it was 9.55%; in assay [12], 49.2%. The inhibition was found to be 81.5% in [13]; 59.6% in assay [14]; 84.6% in assay [15]; 68% in assay [16]; 83.8% in assay [17]; 9.4% in [18]. Moreover, the inhibition came out at 30.2% in [19] and 4.94% in [20].

With `COC(=O)Nc1nc2ccc(Oc3ccc(NC(=O)Nc4cccc(Cl)c4)cc3)cc2[nH]1`, the inhibition in assay [1] is -1.09%; in assay [2], -1.75%; in assay [3], -2.75%; in [4], -1.02%; in [5] it was -0.33%; in assay [6], 1.12%. For the same compound, the inhibition in [7] is -2.41%; in assay [8], 3.91%; in assay [9] it was 3.54%; in assay [10] it was 2.92%; in assay [11] it was 4.55%; in assay [12], -1.97%. In addition, the inhibition is -0.94% in assay [13]; 2.35% in assay [14]; 14.8% in assay [15]; 1.98% in assay [16]; 5.76% in assay [17]; 1.02% in assay [18]. In addition, the values for the inhibition in assay [19] and in assay [20] were 1.55% and -0.95%, respectively.

Take `CCOc1ccc2c(-c3ccnc(Nc4cccc(C(F)(F)F)c4)n3)cnn2n1`: the inhibition was 6.13% in assay [1]; -0.46% in assay [2]; 6.48% in assay [3]; 1.37% in assay [4]; 21% in assay [5]; 1.79% in [6]. In addition, the inhibition came out at 0.78% in [7]; 12.1% in assay [8]; 46.1% in assay [9]; 5.68% in [10]; 33.6% in [11]; 21.8% in assay [12]. For the same compound, the inhibition came to 70% in assay [13]; 10.3% in assay [14]; 46.2% in assay [15]; 1.84% in assay [16]; 1.35% in assay [17]; 3.23% in assay [18]. Also, the inhibition in assay [19] is 3.31%; in assay [20], 2.89%.

As to `COc1cc2c(cc1Nc1nc(Nc3ccsc3C(N)=O)c3cc[nH]c3n1)N(C(=O)CN(C)C)CCC2(C)C`, the inhibition is 4.74% in assay [1]; 4.97% in [2]; 15.5% in [3]; 1.64% in [4]; 10.2% in assay [5]; 4.55% in [6]. The inhibition came out at 6.57% in assay [7]; 7.63% in assay [8]; 21.1% in assay [9]; 5.85% in assay [10]; 17% in assay [11]; 0.05% in [12]. Besides, the inhibition in assay [13] is 7.66%; in assay [14] it was -0.16%; in [15], 6.13%; in assay [16], 7.73%; in assay [17], 13.9%; in assay [18] it was 4.87%. In addition, the inhibition in [19] was 12.2%; in assay [20], 3.02%.

Take `Fc1cccc(COc2ccc(Nc3ncnc4sc(-c5ccco5)cc34)cc2Cl)c1`: the inhibition is 0.86% in [1]; 3.24% in [2]; 4.83% in assay [3]; -1.92% in assay [4]; 0.72% in assay [5]; 3.21% in assay [6]. In addition, the inhibition is 0.35% in assay [7]; 3.67% in [8]; 6.09% in assay [9]; 2.77% in [10]; 4.97% in assay [11]; -0.44% in assay [12]. Moreover, the inhibition is 5.88% in [13]; 2.99% in [14]; 5.88% in assay [15]; 1.05% in [16]; 0.94% in [17]; 5.22% in [18]. Further, the inhibition in assay [19] amounted to 5.78%; in assay [20], 2.39%.

The values above are taken from ChEMBL document CHEMBL1961873, “Compounds: GSK PKIS; Assays: Nanosyn kinase panel” (2012).
